Reference: PubChem BioAssay
Active and inactive are the calls of the source. Unless noted, how the calls were made is not given here.

Legend:
[1] = resazurin metabolic signal in HepG2 cells – cell-based, resazurin fluorescence, 24 h, PK04 Diversity Set, profiling panel (AID 1172); conditions: HepG2 viability, higher = more signal; further: test concentration not given here
[2] = budding yeast growth changes without added modifier – OD600, strain BY4716, 24 h, basal condition, primary screen (AID 1173); conditions: S. cerevisiae BY4716 growth, OD600, 24 h; higher = more signal, called active from +8 up or from −8 down
[3] = viability profiling in MM1S myeloma cells – cell-based, resazurin fluorescence, basal, 24 h, PK04 Diversity Set, profiling panel (AID 1174); conditions: higher = more signal, called active from +8 up or from −8 down;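 further: MM1S multiple myeloma cell line; test concentration not given here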
[4] = biological target: Dihydroorotate dehydrogenase (quinone), mitochondrial (Plasmodium falciparum (isolate 3D7)) (UniProt Q08210); assay: inhibition of P. falciparum DHODH – biochemical, C-terminal His tag, absorbance 600 nm, primary screen (AID 1175); conditions: PfDHODH enzyme, DCIP absorbance 600 nm; higher = more signal, called active from +8 up or from −8 down;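 further: recombinant parasite enzyme with a five histidine tag at its C terminus; test concentration not given here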
[5] = inhibition of PAO1 biofilm formation – strain PAO1, LB-PBS medium, absorbance 600 nm, primary screen (AID 1176); further: test concentration not given here; conditions: P. aeruginosa PAO1 growth/biofilm, A600, 12 h; higher = more signal
[6] = growth modulation of vineyard yeast isolate – strain RM11-1a, OD600, basal, 24 h, primary screen (AID 1177);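 further: cultures grown under basal conditions with no added stressor; test concentration not given here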; conditions: S. cerevisiae RM11-1a growth, OD600, 24 h; higher = more signal, called active from +8 up or from −8 down
[7] = growth of efflux-deficient E. coli DRC39 – strain DRC39, OD650, 24 h, E. coli filamentation inducers, primary screen (AID 1178);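 further: growth measured as culture turbidity by optical density at 650 nm; test concentration not given here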; conditions: E. coli DRC39 acrAB, higher = more signal, called active from +8 up or from −8 down
[8] = growth of efflux-deficient E. coli DRC39 – strain DRC39, OD650, 48 h, E. coli filamentation inducers, primary screen (AID 1179);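 further: screen aims at cell division blockers that make cells filament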; conditions: E. coli DRC39 delta-acrAB growth, higher = more signal, called active from +8 up or from −8 down
[9] = viability profiling in RPMI8226 myeloma cells – cell-based, resazurin fluorescence, basal, 24 h, PK04 Diversity Set, profiling panel (AID 1180); conditions: higher = more signal;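 further: RPMI8826 multiple myeloma cell line at 5000 cells per well; test concentration not given here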
[10] = biological target: E3 ubiquitin-protein ligase XIAP (Homo sapiens) (UniProt P98170); assay: small molecules binding XIAP protein – biophysical, small-molecule microarray, fluorescence 635 nm, primary screen (AID 1181); conditions: higher = more signal;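 further: score merges 667 nm emission and signal to noise over triplicate slides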
E3 ubiquitin-protein ligase XIAP (Homo sapiens), sequence (P98170 whole entry, looked up): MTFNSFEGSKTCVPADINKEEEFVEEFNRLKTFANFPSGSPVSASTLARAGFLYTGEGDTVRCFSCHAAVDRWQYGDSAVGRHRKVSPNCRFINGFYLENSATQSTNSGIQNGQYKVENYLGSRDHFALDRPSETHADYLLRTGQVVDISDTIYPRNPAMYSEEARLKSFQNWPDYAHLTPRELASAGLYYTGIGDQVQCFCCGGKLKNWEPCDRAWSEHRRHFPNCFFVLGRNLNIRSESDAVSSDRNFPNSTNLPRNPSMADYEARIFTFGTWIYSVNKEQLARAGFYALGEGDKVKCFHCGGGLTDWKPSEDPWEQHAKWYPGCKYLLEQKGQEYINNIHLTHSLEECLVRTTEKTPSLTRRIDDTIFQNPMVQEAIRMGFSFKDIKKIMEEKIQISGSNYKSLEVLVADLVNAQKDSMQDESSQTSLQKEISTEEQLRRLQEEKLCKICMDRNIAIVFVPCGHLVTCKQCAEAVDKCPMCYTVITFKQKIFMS

Dihydroorotate dehydrogenase (quinone), mitochondrial (Plasmodium falciparum (isolate 3D7)), sequence (Q08210 whole entry, looked up): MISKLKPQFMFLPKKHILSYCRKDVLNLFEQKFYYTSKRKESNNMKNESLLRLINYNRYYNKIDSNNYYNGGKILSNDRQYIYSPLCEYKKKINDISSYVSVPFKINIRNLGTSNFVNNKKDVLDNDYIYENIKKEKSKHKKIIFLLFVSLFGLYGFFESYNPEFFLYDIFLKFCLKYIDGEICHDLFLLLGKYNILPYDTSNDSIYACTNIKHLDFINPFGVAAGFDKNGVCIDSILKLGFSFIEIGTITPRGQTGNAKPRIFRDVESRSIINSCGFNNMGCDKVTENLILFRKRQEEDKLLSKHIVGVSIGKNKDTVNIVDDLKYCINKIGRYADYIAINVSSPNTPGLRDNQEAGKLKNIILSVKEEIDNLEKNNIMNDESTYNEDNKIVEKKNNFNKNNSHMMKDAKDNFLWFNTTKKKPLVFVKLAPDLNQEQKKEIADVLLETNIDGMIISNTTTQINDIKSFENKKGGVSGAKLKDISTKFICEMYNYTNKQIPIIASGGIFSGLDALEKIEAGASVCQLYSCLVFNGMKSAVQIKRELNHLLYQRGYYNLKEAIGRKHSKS

Structure (SMILES)	z-score [1]	z-score [2]	z-score [3]	composite z-score [4]	z-score [5]	z-score [6]	z-score [7]	z-score [8]	z-score [9]	composite z-score [10]
Cc1ccc(C2C3C(=O)CC4C(=O)N(c5ccccc5)C(=O)C4C3CN2S(=O)(=O)c2ccc(C)cc2)cc1 (stereo not given)	-0.419	1.05 (inactive)	-0.936 (inactive)	-0.274 (inactive)	0.201 (inactive)	1.24 (inactive)	-0.478 (inactive)	0.384 (inactive)	-0.82	-0.173
CCN(CC)c1ccc(N2CC=CC34O[C@@H]5/C=C\CCC(C)OC(=O)C5[C@H]3C(=O)N(CCCCCO)[C@@H]4C2=O)cc1 (stereo not given in full)	0.18	-0.596 (inactive)	0.603 (inactive)	0.513 (inactive)	-0.469 (inactive)	-0.147 (inactive)	0.95 (inactive)	1.1 (inactive)	0.802	-0.161
O=C(NC1CC1)[C@@H]1c2ccccc2C(=O)N(C2Cc3ccccc3C2)[C@H]1c1ccc(CO)cc1	0.21	-0.009 (inactive)	0.475 (inactive)	-0.0711 (inactive)	0.196 (inactive)	0.397 (inactive)	0.223 (inactive)	0.722 (inactive)	0.543	-0.0044
O=C1NC(=O)C2C1C=CC(C(O)C1CC=CCC1)N2Nc1ccccn1 (stereo not given)	-1.16	1.05 (inactive)	-1.35 (inactive)	1.07 (inactive)	0.916 (inactive)	0.636 (inactive)	-0.857 (inactive)	-0.0662 (inactive)	-1.57	0.0512
COCCCNC(=O)[C@@]1(Cc2ccccc2)N=C(c2ccc(OCCCO)cc2)O[C@H]1c1ccccc1CN=[N+]=[N-]	-0.708	-0.176 (inactive)	-0.78 (inactive)	-0.453 (inactive)	0.95 (inactive)	0.499 (inactive)	0.0347 (inactive)	0.134 (inactive)	-1.22	0.0607
COC(=O)[C@]1(CCC(=O)OC(C)(C)C)N=C(c2ccc(OCCCO)cc2)O[C@@H]1c1ccccc1	-0.134	-0.761 (inactive)	-0.671 (inactive)	-0.134 (inactive)	0.438 (inactive)	0.504 (inactive)	3.37 (inactive)	0.648 (inactive)	-1.47	0.153
CO[C@H]1O[C@H](CO)[C@@H](OC(=O)Nc2ccccc2-c2ccccc2)[C@H](OC(=O)Nc2ccccc2-c2ccccc2)[C@@H]1OC(=O)Nc1ccccc1-c1ccccc1	-0.141	-0.652 (inactive)	-0.146 (inactive)	0.288 (inactive)	1.31 (inactive)	2.59 (inactive)	0.454 (inactive)	0.434 (inactive)	0.203	-0.0233
